# Data published in publication PMC5540273 (PLoS ONE, 2017).
# Columns and labels:
# Conditions in all cases: concentration: 1 μM, replicates: in singlicate; n = 1
# NEK3 = system: NEK3
# NEK4 = system: NEK4
# NEK5 = system: NEK5
# NEK6 = system: NEK6
# NEK7 = system: NEK7
# NEK9 = system: NEK9
# NIK = system: T1, NIK
# T1 construct: gene MAP3K14
# NIM1 = system: T2, NIM1
# T2 construct: gene MGC42105
# NLK = system: NLK
# OSR1 = system: T3, OSR1
# T3 construct: gene OXSR1
# 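Note: KINOMEscan kinase panel screen.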
Compound,%Inh (NEK3) [%],%Inh (NEK4) [%],%Inh (NEK5) [%],%Inh (NEK6) [%],%Inh (NEK7) [%],%Inh (NEK9) [%],%Inh (NIK) [%],%Inh (NIM1) [%],%Inh (NLK) [%],%Inh (OSR1) [%]
Nc1nccc2scc(-c3ccc4c(c3)CCN4C(=O)Cc3cc(F)ccc3F)c12 [GSK2587663],0,9,6,0,0,4,0,18,2,5
CCc1nc(-c2cccc(N(C)S(=O)(=O)c3ccccc3)c2)c(-c2ccnc(Nc3ccc(N4CCN(C(C)=O)CC4)nc3)n2)s1 [GSK1645895],9,19,0,0,0,14,0,0,8,3
Fc1ccc(-c2ncn(CCCNCc3ccccc3)c2-c2ccncc2)cc1,31,7,6,12,0,0,12,15,13,19
Cl.Fc1ccccc1COc1ccc(Nc2ncnc3ccc(-c4nnc(C(F)(F)F)o4)cc23)cc1Cl [GW424170],0,0,4,0,0,0,10,0,0,0
CCCc1ccc(S(=O)(=O)NC2CCN(c3ccnc(Nc4ccc(OC)cc4)n3)C2)cc1 (stereo not drawn) [GSK1379737],1,10,15,39,0,0,43,30,0,100
Clc1cc(Nc2ncnc3cc[nH]c23)ccc1OCc1ccccn1,22,6,0,16,0,7,0,35,0,2
CCC(CC)(CC)n1cnc2c(N)ncnc21 [SKF-97620],23,0,0,0,0,0,0,28,17,19
COc1ccc(NC(=O)Nc2ccc(C)c(-c3ccc(C(=O)Nc4ccncc4)cc3)c2)cc1 [GSK1398475],10,0,8,0,0,0,0,0,43,0
NC(=O)c1sc(-n2cnc3ccccc32)cc1OCc1ccccc1F [GSK1024306],0,0,0,0,0,0,0,20,1,1
CSc1ccc(NC2=C(c3ccccc3Cl)C(=O)NC2=O)cc1 [SB-342411],0,0,8,0,0,15,0,0,56,2
Cn1ccc2ncnc(Nc3ccc(Oc4cccc(Cl)c4)c(Cl)c3)c21,26,11,0,25,4,17,0,0,0,15
FC(F)(F)c1ccc(-c2nn3ncccc3c2-c2ccnc(Nc3cccc(C(F)(F)F)c3)n2)cc1 [GW828205],15,0,0,0,0,0,0,0,10,0
Cl.O=S(=O)(c1cccc(F)c1)c1ccc(Nc2ncnc3cc(Br)sc23)cc1Cl [GSK306886],0,0,59,0,0,23,4,0,44,0
COc1cc2ncnc(Nc3ccc(OCc4ccccc4Br)c(Cl)c3)c2cc1OC.Cl [GI261590],12,0,14,0,0,0,20,22,26,0
COc1cc2c(Nc3cccc(NC(=O)c4ccccc4)c3)ncnc2cc1OCCCN1CCOCC1 [GSK223810],0,0,0,0,0,21,0,0,33,16
Clc1cccc(-c2nc(Nc3ccncc3)c3ccccc3n2)c1 [GW873004],36,0,23,14,0,3,0,0,30,0
CC(C)(C)OC(=O)NC1CCCN(c2cc(-c3ccc4c(N)n[nH]c4c3)nc(N)n2)C1 (stereo not drawn) [GSK2286096],3,13,2,0,0,2,0,9,27,0
CC(C)(C)c1ccc(-n2cnc3c(N)ncnc32)cc1 [SKF-97263],0,19,10,0,16,14,0,9,26,16
Cc1ccc(O)cc1Nc1cc(C(F)(F)F)nc2ccc(-c3ccncc3)cc12 [GW630823],0,0,6,8,58,42,0,0,10,0
COc1ccc(-c2oc3ncnc(N)c3c2-c2ccc(OC)cc2)cc1 [SB-589132],17,20,31,0,0,19,33,37,4,0
N#Cc1ccc(Oc2ccc(Nc3ncnc4cc[nH]c34)cc2Cl)cc1,26,0,0,0,13,2,0,30,17,4
